In PubChem BioAssay:
Calls of active or inactive are those of the source.

Legend:
[1] = optical density shifts of acrAB sulA E. coli – strain DRC41, OD650, 48 h, E. coli filamentation inducer project, primary screen (AID 1152); conditions: higher = more signal, called active from +8 up or from −8 down;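 further: E. coli MC1000 strain DRC41 lacking acrAB efflux pump and sulA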
[2] = probe aLefty1 binding on compound microarray – biochemical, small-molecule microarray, 635/667 nm fluorescence, primary screen (AID 1153); conditions: higher = more signal;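 further: score merges spot fluorescence with signal-to-noise ratio from the scanned slide images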
[3] = plasmodial surface anion channel blockers, osmotic lysis – cell-based, P. falciparum Indochina, OD700, 1 h, primary screen (AID 1154); conditions: P. falciparum Indochina infected RBC osmotic lysis, higher = more signal, called active from +8 up or from −8 down
[4] = plasmodial surface anion channel blockers, osmotic lysis – cell-based, P. falciparum Indochina, OD700, 2 h, primary screen (AID 1155);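 further: lysis reports solute entry through the parasite surface anion channel PSAC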; conditions: P. falciparum Indochina infected erythrocytes, higher = more signal, called active from +8 up or from −8 down
[5] = changes in parasitized red cell lysis, either direction – P. falciparum Indochina, OD700, 3 h, PSAC antagonist project, primary screen (AID 1156); conditions: P. falciparum-infected erythrocytes, osmotic lysis, higher = more signal, called active from +8 up or from −8 down
[6] = plasmodial surface anion channel blockers, osmotic lysis – cell-based, P. falciparum Indochina, OD700, 18 h, primary screen (AID 1157); conditions: P. falciparum Indochina infected erythrocytes, osmotic lysis OD700, 18 h; higher = more signal, called active from +8 up or from −8 down
[7] = S6 kinase pathway phospho-S6 level changes – cell-based, A549, cytoblot, luminescence, serum-stimulated, primary screen (AID 1158); conditions: 5 h, higher = more signal;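 further: serum-stimulated A549 lung adenocarcinoma cells; signal is phosphorylated S6 detected by cytoblot immunostaining with HRP secondary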
[8] = target: NADPH oxidase 2 (Homo sapiens) (UniProt P04839); test: compounds shifting NOX2 Amplex Red fluorescence – cell-based, HEK293-NOX2, PMA-stimulated, NOX inhibitor project, primary screen (AID 1159); conditions: 45 min, higher = more signal, called active from +8 up or from −8 down; further: test concentration not given here
[9] = target: NADPH oxidase 4 (Homo sapiens) (UniProt Q9NPH5); test: compounds shifting NOX4 Amplex Red fluorescence – cell-based, HEK293-NOX4, tetracycline-induced, NOX inhibitor project, primary screen (AID 1160); conditions: HEK293-NOX4, Amplex Red H2O2 fluorescence, 45 min; higher = more signal, called active from +8 up or from −8 down
[10] = target: NADPH oxidase 5 (Homo sapiens) (UniProt Q96PH1); test: compounds shifting NOX5 Amplex Red fluorescence – cell-based, HEK293-NOX5, NOX inhibitor project, primary screen (AID 1161); conditions: HEK293-NOX5, ionomycin, 45 min, higher = more signal
[11] = compound effects on lung adenocarcinoma cell viability – A549, calcein-AM fluorescence, 48 h, basal, profiling panel (AID 1162); conditions: higher = more signal; further: test concentration not given here
[12] = compound effects on differentiated 3T3-L1 adipocyte viability – cell-based, 3T3-L1 adipocytes, calcein-AM fluorescence, 48 h, basal, profiling panel (AID 1163); conditions: 3T3-L1 adipocytes viability, higher = more signal; further: test concentration not given here
[13] = compound effects on hepatocellular carcinoma cell viability – HepG2, calcein-AM fluorescence, 48 h, basal, profiling panel (AID 1164); conditions: higher = more signal; further: test concentration not given here
[14] = compound effects on multiple myeloma cell viability – MM1S, calcein-AM fluorescence, 48 h, basal, profiling panel (AID 1165); conditions: higher = more signal; further: test concentration not given here
[15] = calcein-AM signal in unstimulated myeloma cells – cell-based, calcein-AM fluorescence, 48 h, PK04 Diversity Set, profiling panel (AID 1166); conditions: RPMI8226 myeloma viability, higher = more signal;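 further: cells grown under basal conditions without added stimulus; test concentration not given here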
[16] = JC-1 mitochondrial signal, unstimulated HepG2 cells – cell-based, JC-1 fluorescence, 24 h, 100 nL compound, profiling panel (AID 1167); conditions: HepG2 mitochondrial potential, higher = more signal; further: test concentration not given here
[17] = JC-1 mitochondrial signal, unstimulated adipocytes – cell-based, JC-1 fluorescence, 3T3-L1 adipocytes, 24 h, 100 nL compound, profiling panel (AID 1168); conditions: JC-1 mitochondrial fluorescence, higher = more signal, called active from +8 up or from −8 down; further: test concentration not given here
[18] = JC-1 mitochondrial signal, unstimulated myeloma cells – cell-based, JC-1 fluorescence, RPMI8226, 24 h, 100 nL compound, profiling panel (AID 1169); conditions: JC-1 mitochondrial potential fluorescence, higher = more signal; further: test concentration not given here
[19] = JC-1 mitochondrial signal, unstimulated MM1S myeloma – cell-based, JC-1 fluorescence, 24 h, 100 nL compound, profiling panel (AID 1170); conditions: MM1S mitochondrial potential, higher = more signal; further: test concentration not given here
[20] = resazurin metabolic signal in A549 cells – cell-based, resazurin fluorescence, 24 h, PK04 Diversity Set, profiling panel (AID 1171); conditions: A549 viability, higher = more signal, called active from +8 up or from −8 down; further: test concentration not given here

NADPH oxidase 4 (Homo sapiens), sequence (Q9NPH5 whole entry, looked up): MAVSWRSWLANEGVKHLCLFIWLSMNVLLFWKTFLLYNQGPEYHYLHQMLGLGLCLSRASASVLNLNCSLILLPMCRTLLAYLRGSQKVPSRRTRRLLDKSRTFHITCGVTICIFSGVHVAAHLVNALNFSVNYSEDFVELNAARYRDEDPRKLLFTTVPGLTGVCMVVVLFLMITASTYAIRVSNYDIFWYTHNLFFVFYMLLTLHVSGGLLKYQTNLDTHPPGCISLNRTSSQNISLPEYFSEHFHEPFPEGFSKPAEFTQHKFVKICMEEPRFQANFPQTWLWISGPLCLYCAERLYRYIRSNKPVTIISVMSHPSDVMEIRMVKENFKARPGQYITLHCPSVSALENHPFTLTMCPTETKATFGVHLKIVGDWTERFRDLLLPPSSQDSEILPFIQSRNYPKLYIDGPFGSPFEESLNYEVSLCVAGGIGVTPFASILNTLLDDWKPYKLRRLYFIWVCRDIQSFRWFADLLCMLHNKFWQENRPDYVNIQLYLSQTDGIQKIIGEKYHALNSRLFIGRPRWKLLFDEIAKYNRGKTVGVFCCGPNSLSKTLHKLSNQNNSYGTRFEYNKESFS
NADPH oxidase 2 (Homo sapiens), sequence (P04839 whole entry, looked up): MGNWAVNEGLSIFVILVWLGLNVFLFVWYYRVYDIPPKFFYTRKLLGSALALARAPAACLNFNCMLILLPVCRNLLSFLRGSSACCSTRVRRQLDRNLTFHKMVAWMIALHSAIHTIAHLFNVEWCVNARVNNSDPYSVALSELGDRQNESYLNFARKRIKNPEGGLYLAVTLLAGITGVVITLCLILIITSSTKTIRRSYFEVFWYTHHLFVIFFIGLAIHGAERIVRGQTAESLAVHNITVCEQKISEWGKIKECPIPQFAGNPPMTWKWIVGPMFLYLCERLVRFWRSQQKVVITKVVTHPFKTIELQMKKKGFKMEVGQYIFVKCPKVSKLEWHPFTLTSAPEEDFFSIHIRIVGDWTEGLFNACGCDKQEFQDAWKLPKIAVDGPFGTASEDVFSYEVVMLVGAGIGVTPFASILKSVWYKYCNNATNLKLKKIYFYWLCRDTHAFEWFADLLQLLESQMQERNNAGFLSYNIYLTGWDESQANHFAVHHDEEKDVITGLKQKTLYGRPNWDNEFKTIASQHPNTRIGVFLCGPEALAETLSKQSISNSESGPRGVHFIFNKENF
NADPH oxidase 5 (Homo sapiens), sequence (Q96PH1 whole entry, looked up): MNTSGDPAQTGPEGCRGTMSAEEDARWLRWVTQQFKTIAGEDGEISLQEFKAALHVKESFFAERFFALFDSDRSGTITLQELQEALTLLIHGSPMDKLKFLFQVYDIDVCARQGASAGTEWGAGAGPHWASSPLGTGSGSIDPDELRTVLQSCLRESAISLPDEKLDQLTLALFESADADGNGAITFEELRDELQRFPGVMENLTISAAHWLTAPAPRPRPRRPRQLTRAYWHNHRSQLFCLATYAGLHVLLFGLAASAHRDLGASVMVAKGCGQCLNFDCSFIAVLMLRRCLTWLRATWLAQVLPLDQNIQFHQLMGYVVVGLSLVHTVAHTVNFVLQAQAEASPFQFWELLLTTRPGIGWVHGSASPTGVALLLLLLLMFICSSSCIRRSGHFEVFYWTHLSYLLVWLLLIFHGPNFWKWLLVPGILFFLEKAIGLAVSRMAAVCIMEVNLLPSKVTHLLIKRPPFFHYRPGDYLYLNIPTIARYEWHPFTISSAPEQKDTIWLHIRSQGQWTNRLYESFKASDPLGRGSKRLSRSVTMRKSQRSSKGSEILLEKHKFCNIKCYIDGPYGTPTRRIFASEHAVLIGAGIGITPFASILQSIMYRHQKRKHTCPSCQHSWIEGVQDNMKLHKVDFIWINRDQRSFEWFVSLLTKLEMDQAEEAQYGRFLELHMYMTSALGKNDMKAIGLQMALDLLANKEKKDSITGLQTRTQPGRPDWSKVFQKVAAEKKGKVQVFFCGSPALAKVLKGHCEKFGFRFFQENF

With `C=CCOc1ccc([C@@H]2CC=C(C(=O)OCC)[C@H](c3cccc(Br)c3)N2S(=O)(=O)c2ccc(C)cc2)cc1` the z-score [1] was 0.251 (inactive), the composite z-score [2] was -0.012 and the z-score [3] was 0.652 (inactive). For the same molecule, the z-score [4] was -0.384 (inactive), the z-score [5] was -0.864 (inactive) and the z-score [6] was -2.24 (inactive). The z-score [7] was 1.11, the z-score [8] was 0.629 (inactive) and the z-score [9] was 0.399 (inactive). The z-score [10] was -0.0171, the z-score [11] was 0.954 and the z-score [12] was 0.261. For the same molecule, the z-score [13] was -0.508, the z-score [14] was 0.394 and the z-score [15] was -0.455. The z-score [16] was 4.43, the z-score [17] was 0.392 (inactive) and the z-score [18] was -0.957. For the same molecule, the z-score [19] was -0.0677 and the z-score [20] was -0.924 (inactive).
In the case of `CN(C)CCCCNC(=O)[C@H]1C[C@H]2C(=O)N[C@@H](CCCC[N+](C)(C)C)C(=O)N2[C@H]1c1cccc(OCCO)c1`, the z-score [1] is reported as 0.125 (inactive), the composite z-score [2] is reported as 0.145 and the z-score [3] is reported as 3.16 (inactive). For the same molecule, the z-score [4] was 0.77 (inactive), the z-score [5] was 0.675 (inactive) and the z-score [6] was 0.178 (inactive). The z-score [7] was -0.294, the z-score [8] was 2.19 (inactive) and the z-score [9] was 1.58 (inactive). The z-score [10] was 1.26, the z-score [11] was -0.532 and the z-score [12] was 0.067. It also gave a z-score [13] of -0.491, a z-score [14] of -0.845 and a z-score [15] of 0.54. The z-score [16] was -1.18, the z-score [17] was -0.333 (inactive) and the z-score [18] was -0.674. For the same molecule, the z-score [19] was -0.448 and the z-score [20] was 0.0625 (inactive).
For `COCCCNC(=O)[C@]1(Cc2ccccc2CN=[N+]=[N-])N=C(c2ccc(OCCCO)cc2)O[C@@H]1c1ccccc1CN=[N+]=[N-]`, the z-score [1] was -0.279 (inactive), the composite z-score [2] was 0.861 and the z-score [3] was 28.8 (active). For the same molecule, the z-score [4] was 21.5 (active), the z-score [5] was 1.72 (inactive) and the z-score [6] was 2.09 (inactive). The z-score [7] was 0.953, the z-score [8] was -0.983 (inactive) and the z-score [9] was -0.00869 (inactive). It also gave a z-score [10] of -0.84, a z-score [11] of -0.386 and a z-score [12] of 0.0035. For the same molecule, the z-score [13] was -0.918, the z-score [14] was -2.79 and the z-score [15] was -4.22. The z-score [16] was 1.31, the z-score [17] was -0.907 (inactive) and the z-score [18] was -1.18. For the same molecule, the z-score [19] was -1.73 and the z-score [20] was -0.241 (inactive).
With `C=CC[C@@]1(C(=O)NCCN2CCOCC2)N=C(c2ccc(OCCCO)cc2)O[C@@H]1c1ccccc1` the z-score [1] was -0.302 (inactive), the composite z-score [2] was 0.562 and the z-score [3] was 18.7 (active). For the same molecule, the z-score [4] was 3.03 (inactive), the z-score [5] was 1.55 (inactive) and the z-score [6] was 0.863 (inactive). For the same molecule, the z-score [7] was -0.501, the z-score [8] was 0.48 (inactive) and the z-score [9] was 0.62 (inactive). It also gave a z-score [10] of -0.092, a z-score [11] of -0.181 and a z-score [12] of 0.458. The z-score [13] was -0.253, the z-score [14] was 0.672 and the z-score [15] was 0.418. For the same molecule, the z-score [16] was 0.603, the z-score [17] was -0.672 (inactive) and the z-score [18] was 0.574. For the same molecule, the z-score [19] was 0.4 and the z-score [20] was 1.28 (inactive).
For `CC(C)(C)OC(=O)CC[C@]1(C(=O)O)COC(c2ccc(OCCCO)cc2)=N1`, the z-score [1] was -0.283 (inactive), the composite z-score [2] was 0.126 and the z-score [3] was 2.54 (inactive). For the same molecule, the z-score [4] was -0.0827 (inactive), the z-score [5] was 0.091 (inactive) and the z-score [6] was 0.0515 (inactive). For the same molecule, the z-score [7] was -0.426, the z-score [8] was 0.0212 (inactive) and the z-score [9] was 0.624 (inactive). For the same molecule, the z-score [10] was 0.487, the z-score [11] was -0.0651 and the z-score [12] was -2.83. The z-score [13] was 0.218, the z-score [14] was -0.97 and the z-score [15] was 0.151. The z-score [16] was -0.924, the z-score [17] was -0.564 (inactive) and the z-score [18] was -0.812. For the same molecule, the z-score [19] was 0.148 and the z-score [20] was -0.135 (inactive).
For `C=CCC(OC(C)=O)[C@@H]1[C@@H](N(Cc2ccc(-c3ccccc3)cc2)C(=O)Cc2ccc(OC)cc2)c2cc(OCCCO)ccc2N1C(=O)c1ccc(-c2ccccc2)cc1` (stereo not given in full), the z-score [1] was 0.769 (inactive), the composite z-score [2] was 0.587 and the z-score [3] was 1.09 (inactive). For the same molecule, the z-score [4] was 0.969 (inactive), the z-score [5] was 0.0304 (inactive) and the z-score [6] was 0.406 (inactive). For the same molecule, the z-score [7] was 1, the z-score [8] was 0.713 (inactive) and the z-score [9] was 0.878 (inactive). For the same molecule, the z-score [10] was 2.49, the z-score [11] was 0.817 and the z-score [12] was 0.397. It also gave a z-score [13] of 1.3, a z-score [14] of 0.366 and a z-score [15] of 0.368. The z-score [16] was 3.34, the z-score [17] was 0.269 (inactive) and the z-score [18] was 0.298. For the same molecule, the z-score [19] was 0.494 and the z-score [20] was 1.21 (inactive).
With `CCCCCCC#C[Si](O[C@H](c1ccccc1)c1cn(Cc2cccc(Cl)c2)nn1)(C(C)C)C(C)C` the z-score [1] was 1.9 (inactive), the composite z-score [2] was -0.142 and the z-score [3] was 0.876 (inactive). For the same molecule, the z-score [4] was 0.886 (inactive), the z-score [5] was 0.0206 (inactive) and the z-score [6] was 0.162 (inactive). For the same molecule, the z-score [7] was 0.635, the z-score [8] was -0.706 (inactive) and the z-score [9] was -0.705 (inactive). For the same molecule, the z-score [10] was -0.576, the z-score [11] was 1.11 and the z-score [12] was -0.896. For the same molecule, the z-score [13] was 0.761, the z-score [14] was 0.481 and the z-score [15] was -0.695. The z-score [16] was 3.44, the z-score [17] was 0.169 (inactive) and the z-score [18] was -0.149. For the same molecule, the z-score [19] was -1.06 and the z-score [20] was 2.58 (inactive).
In the case of `CCCC[C@@H](O)C1=C(COc2ccccc2)Cn2c(=O)n(-c3ccccc3)c(=O)n2[C@H]1CO`, the z-score [1] is reported as 2.85 (inactive), the composite z-score [2] is reported as -0.275 and the z-score [3] is reported as 2.58 (inactive). The z-score [4] was -0.478 (inactive), the z-score [5] was -0.34 (inactive) and the z-score [6] was -2.27 (inactive). The z-score [7] was 0.814, the z-score [8] was -0.809 (inactive) and the z-score [9] was 0.33 (inactive). For the same molecule, the z-score [10] was -0.235, the z-score [11] was 0.753 and the z-score [12] was 0.409. It also gave a z-score [13] of -0.0994, a z-score [14] of 0.356 and a z-score [15] of -1.02. The z-score [16] was -0.368, the z-score [17] was 0.334 (inactive) and the z-score [18] was 0.42. The z-score [19] was 0.277 and the z-score [20] was -0.515 (inactive).
With `COCC(=C=CC[C@@H](O)c1ccccc1OCCO)C[C@@H](O)COCc1ccccc1` the z-score [1] was 2.01 (inactive), the composite z-score [2] was 0.455 and the z-score [3] was 6.15 (inactive). The z-score [4] was -0.29 (inactive), the z-score [5] was 0.66 (inactive) and the z-score [6] was -1.22 (inactive). The z-score [7] was 0.719, the z-score [8] was 0.547 (inactive) and the z-score [9] was 1.31 (inactive). It also gave a z-score [10] of -1.66, a z-score [11] of 1.94 and a z-score [12] of 1.04. The z-score [13] was 1.13, the z-score [14] was 0.338 and the z-score [15] was 0.801. The z-score [16] was 1.32, the z-score [17] was 0.54 (inactive) and the z-score [18] was -0.719. The z-score [19] was 1.59 and the z-score [20] was 1.84 (inactive).
